Measured values published in PubChem BioAssay.
Calls of active or inactive are those of the source.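 The calls were made as follows: active = normalized viability below 100% at a tested concentration; inactive = the rest.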

Experiment: ovarian cancer cell viability with rucaparib, profiling panel, oncology-focused library, rucaparib conditional (AID 1508598)
Conditions: patient-derived ovarian cancer cells, CellTiter-Glo viability, 144 h; at 5 µM; OCI-C5x cells; without rucaparib; hits give low values

SMILES	viability
O=c1[nH]c(=O)n([C@@H]2C[C@H](O)[C@@H](CO)O2)cc1F	183% (inactive)
COc1cccc2c1C(=O)c1c(O)c3c(c(O)c1C2=O)C[C@@](O)(C(C)=O)C[C@H]3O[C@H]1C[C@H](N)[C@H](O)[C@H](C)O1	1.85% (active)
C[C@]12CC[C@H]3c4ccc(O)cc4CC[C@H]3[C@@H]1CC[C@H]2O	94.8% (active)
CC1=C(/C=C/C(C)=C\C=C\C(C)=C/C(=O)O)C(C)(C)CCC1	104% (inactive)
CC(C)CC(CC(=O)NO)C(=O)N[C@@H](Cc1ccc2ccccc2c1)C(=O)N[C@@H](C)C(=O)NCCN (stereo partly specified)	110% (inactive)
COc1cccc2c1C(=O)c1c(O)c3c(c(O)c1C2=O)C[C@@](O)(C(=O)CO)C[C@H]3O[C@H]1C[C@H](N)[C@@H](O)[C@H](C)O1	2.52% (active)
COc1ccc(C2=N[C@H](c3ccc(Cl)cc3)[C@@H](c3ccc(Cl)cc3)N2C(=O)N2CCNC(=O)C2)c(OC(C)C)c1	137% (inactive)
CO[C@H]1C[C@H]2CC[C@@H](C)[C@@](O)(O2)C(=O)C(=O)N2CCCC[C@H]2C(=O)O[C@H]([C@H](C)C[C@@H]2CC[C@H](OC(=O)C(C)(CO)CO)[C@H](OC)C2)CC(=O)[C@H](C)/C=C(\C)[C@@H](O)[C@@H](OC)C(=O)[C@H](C)C[C@H](C)/C=C/C=C/C=C/1C	88% (active)
O=C(O)c1cc(I)ccc1NC(=O)[C@H](Cc1ccccc1)NCc1ccccc1	112% (inactive)
Nc1ncn([C@@H]2O[C@H](CO)[C@@H](O)[C@@H]2O)c(=O)n1	109% (inactive)
CO[C@H]1C[C@@H]2CC[C@@H](C)[C@@](O)(O2)C(=O)C(=O)N2CCCC[C@H]2C(=O)O[C@H]([C@H](C)C[C@@H]2CC[C@@H](O)[C@H](OC)C2)CC(=O)[C@H](C)/C=C(\C)[C@@H](O)[C@H](OC)C(=O)[C@H](C)C[C@H](C)/C=C/C=C/C=C/1C	107% (inactive)
CC(=O)OCC(=O)[C@]1(O)[C@H](C)C[C@H]2[C@@H]3CCC4=CC(=O)C=C[C@]4(C)[C@]3(F)[C@H](O)C[C@@]21C	110% (inactive)
CC[C@]1(O)C[C@@H]2CN(CCc3c([nH]c4ccccc34)[C@@](C(=O)OC)(c3cc4c(cc3OC)N(C=O)[C@H]3[C@@](O)(C(=O)OC)[C@H](OC(C)=O)[C@]5(CC)C=CCN6CC[C@@]43[C@@H]65)C2)C1	22.9% (active)
C[C@@]12CC[C@H]3c4ccc(O)cc4C[C@@H](CCCCCCCCCS(=O)CCCC(F)(F)C(F)(F)F)[C@H]3[C@@H]1CC[C@@H]2O (stereo partly specified)	128% (inactive)
CC(=O)O[C@@]1(C(C)=O)CC[C@H]2[C@@H]3C[C@H](C)C4=CC(=O)CC[C@]4(C)[C@@H]3CC[C@@]21C	121% (inactive)
CC(=O)O[C@]12CO[C@@H]1C[C@H](O)[C@]1(C)C(=O)[C@H](O)C3=C(C)[C@H](OC(=O)[C@H](O)[C@@H](NC(=O)OC(C)(C)C)c4ccccc4)C[C@](O)([C@H](OC(=O)c4ccccc4)C21)C3(C)C (stereo partly specified)	56.7% (active)
CCC1=CC2CN(C1)Cc1c([nH]c3ccccc13)[C@@](C(=O)OC)(c1cc3c(cc1OC)N(C)[C@H]1[C@@](O)(C(=O)OC)[C@H](OC(C)=O)[C@]4(CC)C=CCN5CC[C@@]31[C@H]54)C2 (stereo partly specified)	22.2% (active)
CC(=O)O[C@H]1C(=O)[C@@]2(C)C([C@H](OC(=O)c3ccccc3)[C@]3(O)C[C@H](OC(=O)[C@H](O)[C@@H](NC(=O)c4ccccc4)c4ccccc4)C(C)=C1C3(C)C)[C@]1(OC(C)=O)CO[C@@H]1C[C@H]2O (stereo partly specified)	24.4% (active)

Same assay, conditions: patient-derived ovarian cancer cells, CellTiter-Glo viability, 144 h; at 5 µM; OCI-P5x cells; with rucaparib 20 µM; hits give low values; 100% = cells with rucaparib alone

SMILES	viability
O=c1[nH]c(=O)n([C@@H]2C[C@H](O)[C@@H](CO)O2)cc1F	72.1% (active)
COc1cccc2c1C(=O)c1c(O)c3c(c(O)c1C2=O)C[C@@](O)(C(C)=O)C[C@H]3O[C@H]1C[C@H](N)[C@H](O)[C@H](C)O1	4.23% (active)
C[C@]12CC[C@H]3c4ccc(O)cc4CC[C@H]3[C@@H]1CC[C@H]2O	107% (inactive)
CC1=C(/C=C/C(C)=C\C=C\C(C)=C/C(=O)O)C(C)(C)CCC1	84.1% (active)
CC(C)CC(CC(=O)NO)C(=O)N[C@@H](Cc1ccc2ccccc2c1)C(=O)N[C@@H](C)C(=O)NCCN (stereo partly specified)	78.6% (active)
COc1cccc2c1C(=O)c1c(O)c3c(c(O)c1C2=O)C[C@@](O)(C(=O)CO)C[C@H]3O[C@H]1C[C@H](N)[C@@H](O)[C@H](C)O1	3.69% (active)
COc1ccc(C2=N[C@H](c3ccc(Cl)cc3)[C@@H](c3ccc(Cl)cc3)N2C(=O)N2CCNC(=O)C2)c(OC(C)C)c1	94.1% (active)
CO[C@H]1C[C@H]2CC[C@@H](C)[C@@](O)(O2)C(=O)C(=O)N2CCCC[C@H]2C(=O)O[C@H]([C@H](C)C[C@@H]2CC[C@H](OC(=O)C(C)(CO)CO)[C@H](OC)C2)CC(=O)[C@H](C)/C=C(\C)[C@@H](O)[C@@H](OC)C(=O)[C@H](C)C[C@H](C)/C=C/C=C/C=C/1C	59.8% (active)
O=C(O)c1cc(I)ccc1NC(=O)[C@H](Cc1ccccc1)NCc1ccccc1	73.4% (active)
Nc1ncn([C@@H]2O[C@H](CO)[C@@H](O)[C@@H]2O)c(=O)n1	97.7% (active)
CO[C@H]1C[C@@H]2CC[C@@H](C)[C@@](O)(O2)C(=O)C(=O)N2CCCC[C@H]2C(=O)O[C@H]([C@H](C)C[C@@H]2CC[C@@H](O)[C@H](OC)C2)CC(=O)[C@H](C)/C=C(\C)[C@@H](O)[C@H](OC)C(=O)[C@H](C)C[C@H](C)/C=C/C=C/C=C/1C	65% (active)
CC(=O)OCC(=O)[C@]1(O)[C@H](C)C[C@H]2[C@@H]3CCC4=CC(=O)C=C[C@]4(C)[C@]3(F)[C@H](O)C[C@@]21C	88.4% (active)
CC[C@]1(O)C[C@@H]2CN(CCc3c([nH]c4ccccc34)[C@@](C(=O)OC)(c3cc4c(cc3OC)N(C=O)[C@H]3[C@@](O)(C(=O)OC)[C@H](OC(C)=O)[C@]5(CC)C=CCN6CC[C@@]43[C@@H]65)C2)C1	43% (active)
C[C@@]12CC[C@H]3c4ccc(O)cc4C[C@@H](CCCCCCCCCS(=O)CCCC(F)(F)C(F)(F)F)[C@H]3[C@@H]1CC[C@@H]2O (stereo partly specified)	119% (inactive)
CC(=O)O[C@@]1(C(C)=O)CC[C@H]2[C@@H]3C[C@H](C)C4=CC(=O)CC[C@]4(C)[C@@H]3CC[C@@]21C	92.5% (active)
CC(=O)O[C@]12CO[C@@H]1C[C@H](O)[C@]1(C)C(=O)[C@H](O)C3=C(C)[C@H](OC(=O)[C@H](O)[C@@H](NC(=O)OC(C)(C)C)c4ccccc4)C[C@](O)([C@H](OC(=O)c4ccccc4)C21)C3(C)C (stereo partly specified)	34.2% (active)
CCC1=CC2CN(C1)Cc1c([nH]c3ccccc13)[C@@](C(=O)OC)(c1cc3c(cc1OC)N(C)[C@H]1[C@@](O)(C(=O)OC)[C@H](OC(C)=O)[C@]4(CC)C=CCN5CC[C@@]31[C@H]54)C2 (stereo partly specified)	41.7% (active)
CC(=O)O[C@H]1C(=O)[C@@]2(C)C([C@H](OC(=O)c3ccccc3)[C@]3(O)C[C@H](OC(=O)[C@H](O)[C@@H](NC(=O)c4ccccc4)c4ccccc4)C(C)=C1C3(C)C)[C@]1(OC(C)=O)CO[C@@H]1C[C@H]2O (stereo partly specified)	34.2% (active)
